# Reference: PubChem BioAssay (Tox21)
# A number with no mark means an inactive call. Activity calls are given as the source filed them. The call rests on the fitted dose curve.
# Molecular target: Acetylcholinesterase (Homo sapiens) (UniProt P22303)
# Experiment: Acetylcholinesterase (AChE) small molecule antagonists: enzyme-based qHTS assay (AID 1347397); further: nearly all actives have a fitted effect of over 55% in size
# Details: Potency: AChE enzyme activity inhibition; outcome: AChE enzyme activity inhibition; series mostly up to 115 µM; activity change, negative = inhibition: at the top concentration
# Source text: National Center for Advancing Translational Sciences [NCATS]
# Division of Preclinical Innovation [DPI]
# U.S. Environmental Protection Agency [EPA]
# National Institutes of Environmental Health Sciences [NIEHS]
# National Toxicology Program [NTP]
# U.S. Food and Drug Administration [FDA]
# Acetylcholinesterase (AChE) is the primary cholinesterase in the body that hydrolyzes a key neurotransmitter, acetylcholine. Inhibition of AChE activity can lead to neurotoxicity. The known inhibitors include organophosphorous pesticides (OP), chemical warfare agents, drugs, and various phytochemicals.
# An enzyme-based assay with the recombinant human AChE and Amplite Colormetric acetylcholinesterase assay kit (AAT Bioquest, Sunnyvale, CA) was used to evaluate the chemicals in the Tox21 10K library that inhibit AChE activity. The assay uses 5, 5-dithiobis-(2-nitrobenzoic acid) (DTNB) to quantify the thiocholine produced from the hydrolysis of acetylthiocholine by AChE.
# Tox21 Assay Protocol Summary:
# For the enzyme-based AChE assay, recombinant human AChE (50 mU/mL) in 4 uL/well was dispensed into black, clear-bottom 1536-well plates using a Multidrop Combi dispenser (Thermo Scientific, MA). Then, 23 nL of compound or DMSO (vehicle control) was transferred into the assay plates by a Pintool Station (Wako Automation, CA). The plates were incubated for 30 min at room temperature, followed by the addition of 4 uL of colorimetric detection cocktail solution (DTNB, acetylthiocholine) into each well using a Flying Reagent Dispenser (Beckman Coulter, CA) and then 10 min incubation at room temperature.
# On the % scale 0 is the no-effect control and ±100 the full control effect.
# Chain of Acetylcholinesterase (Homo sapiens) (P22303 whole entry, looked up): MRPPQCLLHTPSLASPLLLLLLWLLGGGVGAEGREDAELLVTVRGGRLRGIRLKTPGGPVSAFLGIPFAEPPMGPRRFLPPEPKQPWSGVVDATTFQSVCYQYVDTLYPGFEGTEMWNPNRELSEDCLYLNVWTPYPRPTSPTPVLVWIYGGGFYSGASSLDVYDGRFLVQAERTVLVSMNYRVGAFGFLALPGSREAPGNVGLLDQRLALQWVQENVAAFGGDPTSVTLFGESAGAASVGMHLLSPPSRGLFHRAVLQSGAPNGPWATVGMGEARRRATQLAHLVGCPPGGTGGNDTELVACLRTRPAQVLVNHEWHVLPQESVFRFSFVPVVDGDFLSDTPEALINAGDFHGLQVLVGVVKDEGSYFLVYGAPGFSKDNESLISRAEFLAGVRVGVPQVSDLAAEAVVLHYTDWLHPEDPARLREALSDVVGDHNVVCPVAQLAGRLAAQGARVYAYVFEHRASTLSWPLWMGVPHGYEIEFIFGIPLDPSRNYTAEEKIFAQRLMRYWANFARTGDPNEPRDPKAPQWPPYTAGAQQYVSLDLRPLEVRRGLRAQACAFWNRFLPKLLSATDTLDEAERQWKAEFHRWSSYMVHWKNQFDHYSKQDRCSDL
Compound,"activity change, negative = inhibition",Potency
CC(C)Nc1cccnc1N1CCN(C(=O)c2cc3cc(NS(C)(=O)=O)ccc3[nH]2)CC1,-0.27% [at 53 µM],–
Fc1ccc(Br)cc1,–,inactive
O=C(Cl)c1ccc(Cl)cc1Cl,-0.382%,–
Nc1ccccc1Nc1ccccc1,1.09%,–
O=Cc1ccc(Cl)cc1,0.139%,–
C1CN(SSN2CCOCC2)CCO1,–,inactive
C1=Cc2ccccc2C1,-0.389%,–
CC(C)(c1ccc(Oc2ccc(N)cc2)cc1)c1ccc(Oc2ccc(N)cc2)cc1,0.136%,–
c1cnc(N2CCN(Cc3ccc4c(c3)OCO4)CC2)nc1,-0.507% [at 53 µM],–
Cc1cc(C(C)(C)C)c(O)c(C(C)(C)C)c1,–,inactive
COC(=O)c1sccc1S(N)(=O)=O,-1.03%,–
COc1cccc2sc(N)nc12,0.273%,–
Cc1nn(C)c(Oc2ccccc2)c1/C=N/OCc1ccc(C(=O)OC(C)(C)C)cc1,-1.66%,–
CCCCOC(=O)C(=O)OCCCC,-1.13%,–
CCOC(=O)C(O)c1ccccc1 (stereo not given),1.17% [at 53 µM],–
CCC(C)CO (stereo not given),–,inactive
O=[N+]([O-])C(CO)(CO)CO,–,inactive
Cc1onc(-c2ccccc2Cl)c1C(=O)N[C@@H]1C(=O)N2[C@@H]1SC(C)(C)[C@@H]2C(=O)O,-0.434% [at 53 µM],–
CC1CC(OC(=O)c2ccccc2O)CC(C)(C)C1 (stereo not given),–,inactive
CCC(=O)OCc1ccccc1,-1.04%,–

Compound,"activity change, negative = inhibition",Potency
CCCCCCCCCCCCCCCCI,1.36% [at 23.6 µM],–
CCCCC(CC)COC(=O)CCCCC(=O)OCC(CC)CCCC (stereo not given),–,inactive
CC1CC(O)CC(C)(C)C1 (stereo not given),-0.242%,–
O=c1[nH]sc2cc(Cl)ccc12,-0.495% [at 53 µM],–
O=C1NCCN1,0.85%,–
CNC(=O)CN(CCN(CCN(CC(=O)[O-])CC(=O)NC)CC(=O)[O-])CC(=O)[O-].O.[Gd+3],0.258% [at 53 µM],–
COc1ccc(S(=O)(=O)Nc2nnc(CC(C)C)s2)cc1,0.693% [at 53 µM],–
Oc1c(I)cc(Cl)c2cccnc12,–,inactive
O=C1CCCc2c(O)cccc21,-0.143% [at 53 µM],–
CCCCc1nc2cccnc2n1Cc1ccc(-c2ccccc2-c2nnn[nH]2)cc1,-0.0217%,–
CCCCC(CC)COC(=O)c1ccc(C(=O)OCC(CC)CCCC)cc1 (stereo not given),–,inactive
CC(C)OC(=O)C(C(=O)OC(C)C)=C1SC=CS1,-0.0829% [at 53 µM],–
CC(=O)/C=C/C1C(C)=CCC(C)C1(C)C (stereo not given),-4.59%,–
Nc1nc(N)nc(-c2ccccc2)n1,–,inactive
CC(CN)CCCN (stereo not given),-1.67%,–
OCCSc1ccccc1,0.0264%,–
CCC(C)(C)C1CCC(O)CC1 (stereo not given),1.14%,–
CC1=CC[C@H](C(C)C)C=C1,-2.69%,–
Brc1cc(Br)cc(Br)c1,0.273%,–
CCCCCSCCCCC,-0.0889%,–
